Source: PubChem BioAssay AID485346 (Sanford-Burnham Center for Chemical Genomics, 2010)
The campaign covered roughly 330,000 compounds. About 10,000 (3%) were called active.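 How the source made its calls: active means inhibition of at least 50% at 8 µM in the primary screen; inactive means the rest.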 Many of the other results were omitted from the sample, so actives are more common in it than they were.

biological target: Protein Mdm4 (Homo sapiens) + E3 ubiquitin-protein ligase Mdm2 (Homo sapiens) (UniProt O15151+Q00987); assay: disruptors of Mdm2/MdmX RING complex – cell-based, luminescence, split luciferase, SaOS-2, uHTS, primary screen (AID 485346); conditions: SaOS-2 split-luciferase Mdm2/MdmX complementation, at 8 µM, hits give high values
Sequence (O15151 whole entry, looked up): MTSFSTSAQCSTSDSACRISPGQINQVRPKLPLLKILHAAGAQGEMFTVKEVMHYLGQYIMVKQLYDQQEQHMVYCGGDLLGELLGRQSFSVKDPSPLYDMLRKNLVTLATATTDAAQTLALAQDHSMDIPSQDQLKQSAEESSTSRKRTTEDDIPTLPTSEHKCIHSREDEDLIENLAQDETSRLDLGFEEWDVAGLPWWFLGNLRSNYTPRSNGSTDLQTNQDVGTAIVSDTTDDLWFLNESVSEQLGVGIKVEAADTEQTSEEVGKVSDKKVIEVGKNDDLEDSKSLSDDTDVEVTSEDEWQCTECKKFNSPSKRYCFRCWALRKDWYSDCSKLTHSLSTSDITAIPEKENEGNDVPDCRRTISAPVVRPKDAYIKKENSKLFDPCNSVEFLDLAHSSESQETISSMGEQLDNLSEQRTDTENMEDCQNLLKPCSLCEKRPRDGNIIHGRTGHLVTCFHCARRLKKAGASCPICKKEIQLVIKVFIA
Sequence (Q00987 whole entry, looked up): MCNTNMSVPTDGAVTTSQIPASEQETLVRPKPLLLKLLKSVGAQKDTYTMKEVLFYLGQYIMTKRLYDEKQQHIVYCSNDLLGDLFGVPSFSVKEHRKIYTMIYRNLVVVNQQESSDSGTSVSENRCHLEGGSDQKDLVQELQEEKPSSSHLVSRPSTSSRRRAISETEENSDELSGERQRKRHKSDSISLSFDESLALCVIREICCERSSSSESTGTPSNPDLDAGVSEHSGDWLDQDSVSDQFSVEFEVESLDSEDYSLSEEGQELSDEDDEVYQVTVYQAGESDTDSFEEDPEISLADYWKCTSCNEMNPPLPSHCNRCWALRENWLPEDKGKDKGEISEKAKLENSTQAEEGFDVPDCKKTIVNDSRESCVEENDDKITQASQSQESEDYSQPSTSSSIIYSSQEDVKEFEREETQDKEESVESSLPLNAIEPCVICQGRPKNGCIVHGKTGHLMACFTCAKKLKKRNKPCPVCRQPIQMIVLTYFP

Row | Compound | inhibition
1 | CC1CC(C)CN(S(=O)(=O)c2cccc(C(=O)N3C(=O)c4cccc(N)c4C3=O)c2)C1 (stereo not given) | 19.4% (inactive)
2 | COc1cnc(-c2ccccn2)nc1Oc1ccc(C(C)(C)C)cc1 | 37.6% (inactive)
3 | CC(=O)C1=C(O)C(=O)N(c2ccc(Br)cc2)C1c1ccc([N+](=O)[O-])cc1 (stereo not given) | 16.7% (inactive)
4 | COc1cc(OC)c(OC)cc1/C=N/Nc1ncnc2c1[nH]c1ccc(C)cc12 | 78.4% (active)
5 | Cc1ccc(N(Cc2ccc(C(=O)Nc3ccccc3C(=O)NCc3ccco3)cc2)S(C)(=O)=O)cc1C | 38.7% (inactive)
6 | O=C(CN1CCN(S(=O)(=O)c2ccc3ccccc3c2)CC1)NC(=O)NC1CCCCC1 | 40.4% (inactive)
7 | COC1=CCC2([N+](=O)[O-])CN(CC(=O)O)CC1([N+](=O)[O-])C2 (stereo not given) | 4.95% (inactive)
8 | CC(C)CN(CC(C)C)CC(O)CN(c1ccccc1)S(=O)(=O)c1ccccc1[N+](=O)[O-] (stereo not given) | 31.5% (inactive)
9 | Cc1n[nH]c(=O)nc1N/N=C/c1cccs1 | -4.56% (inactive)
10 | CCN(C(=O)COC(=O)CCOc1cccc(C)c1)c1c(N)n(Cc2ccccc2)c(=O)[nH]c1=O | -15.7% (inactive)
11 | O=C(CN1C(=O)NC(Cc2c[nH]c3ccccc23)C1=O)Nc1ccccc1C(F)(F)F (stereo not given) | -9.67% (inactive)
12 | O=C(N1CCCC1)C12CC3CC(C1)CC(C(=O)N1CCCC1)(C3)C2 | 0.875% (inactive)
13 | COc1cccc(-n2c(SCC(=O)NC3CCCCC3)nc3n[nH]c(C)c3c2=N)c1 | 53.3% (active)
14 | Cc1ccc2[nH]c(=O)c(CN(CC3COCCO3)C(=O)Nc3ccccc3C)cc2c1 (stereo not given) | 6.03% (inactive)
15 | O=C(N/N=C/c1ccc([N+](=O)[O-])cc1)c1c[nH]c2ccccc12 | 12% (inactive)
16 | CCN(CC)CCCNC(=O)CCc1ccccc1 | 27.2% (inactive)
17 | CCN1C(=O)N[C@@H](CCc2ccccc2)C(C(=O)OC)=C1C | 10.9% (inactive)
18 | O=C(Nc1ccc(N2CCN(C(=O)c3cccs3)CC2)cc1)c1cccnc1Cl | -22.2% (inactive)
19 | CCc1ccccc1NC(=O)CN(c1ccc(OC)cc1OC)S(=O)(=O)c1ccccc1[N+](=O)[O-] | 18.2% (inactive)
20 | CC1(C(=O)NNC(=S)NCC2CCCO2)CC1(Cl)Cl (stereo not given) | 9.98% (inactive)
21 | COc1cc(NC(=S)NCCSc2ccc(C)cc2)cc(OC)c1 | 27.5% (inactive)
22 | Cc1cccc(C(=O)NCC(=O)OCC(=O)N2CC3(C)CC2CC(C)(C)C3)c1 (stereo not given) | -13.6% (inactive)

Row | Compound | inhibition
23 | CC(C)(c1ccccc1)c1ccc(OCCN)cc1 | 29.2% (inactive)
24 | CCOc1ccc(C(C)C)cc1S(=O)(=O)n1nc(C)cc1C | 13.1% (inactive)
25 | Cc1onc(-c2c(F)cccc2Cl)c1C(=O)N(C)CC(=O)Nc1cccc(F)c1 | -8.71% (inactive)
26 | C=C(C)COc1ccc(-c2n[nH]c(C)c2-c2ccccc2OC)c(O)c1 | 53.6% (active)
27 | CCN(CC)CCCN=Cc1c(O)n(-c2ccc(C)cc2)c(=O)c2ccccc12 | -22.5% (inactive)
28 | COc1ccc(CN2CN(C(C)C)CSC2=S)cc1 | 63.7% (active)
29 | Brc1ccc(C2=CC(c3ccco3)n3ncnc3N2)cc1 (stereo not given) | 11.6% (inactive)
30 | COc1ccc2sc(-c3ccc(S(C)(=O)=O)cc3)c(-c3ccc(C(N)=O)cc3)c2c1 | 12% (inactive)
31 | CN1CCN(CC#CCC2(O)c3ccccc3-c3ccccc32)CC1 | 16.2% (inactive)
32 | O=C(CN1C(=O)CCS(=O)(=O)c2ccccc21)NCc1ccc(F)cc1 | 13.2% (inactive)
33 | O=C(C[C@H]1C[C@H](C(=O)N2CCOCC2)[C@@]2(CCC3CCCC3)c3[nH]c4ccc(Cl)cc4c3CCN2C1=O)NCc1ccco1 | 49.9% (inactive)
34 | COc1ccc(CNC(=O)C[C@H]2C[C@H](C(=O)N3CCOCC3)[C@@]3(CCC4CCCC4)c4[nH]c5ccc(Cl)cc5c4CCN3C2=O)cc1OC | 92.6% (active)
35 | CC1=C(C(N)=O)C(c2ccc3c(c2)OCO3)n2nc(-c3cccc(C)c3)nc2N1 (stereo not given) | 7.35% (inactive)
36 | COc1ccccc1C(=O)COC(=O)CSCC(=O)Nc1cc(C)on1 | 9.62% (inactive)
37 | COC(=O)c1ccccc1NC(=O)CSc1nnnn1C | -3.43% (inactive)
38 | CCCc1nc(NCc2ccc3c(c2)OCO3)c2nnn(Cc3ccccc3Cl)c2n1 | 75.2% (active)
39 | Cc1cc(NCc2cccnc2)no1 | 0.68% (inactive)
40 | Cc1cc(C)c2nc(N3CCC(C(=O)NCCN4CCOCC4)CC3)sc2c1 | 16.2% (inactive)
41 | CC(C(=O)Nc1ccc(O)c(C(=O)O)c1)N1C(=O)/C(=C/c2cccs2)SC1=S (stereo not given) | 7.51% (inactive)
42 | O=C(CN1C(=O)c2ccccc2S1(=O)=O)NC1CCCCC1 | 12.3% (inactive)
43 | Cc1cccc(N2O[C@H]3C=CC2CCCC3)n1 | 15.6% (inactive)
44 | Cn1c2c(c(=O)n(C)c1=O)C(c1cccc(F)c1)C(C#N)=C(N)O2 (stereo not given) | -0.62% (inactive)

Row | Compound | inhibition
45 | O=C(NN=C1CCC(=NNC(=O)c2cccnc2)CC1)c1cccnc1 | -0.152% (inactive)
46 | CC(C)NC(=O)C(=O)NCCCOC(C)C | 7.36% (inactive)
47 | O=C(CNC1CCCCC1)NCC1(c2ccccc2)CCCC1 | 2.11% (inactive)
48 | CN(NC(=O)c1ccccc1)c1nc2ccccc2nc1C(F)(F)F | 59.8% (active)
49 | CCN1C(=O)c2cccc3c(S(=O)(=O)Nc4ccccc4O)ccc1c23 | 62.5% (active)
50 | O=C(CNS(=O)(=O)c1ccc2c(c1)OCCCO2)N1CCN(c2ccc(F)cc2)CC1 | 7.54% (inactive)
51 | Cc1c(NC(=O)CSc2cccc3cccnc23)c(=O)n(-c2ccccc2)n1C | 65.2% (active)
52 | COc1cc(OC)c2c(-c3cccc(-c4cccc(N)c4)c3)cc(=O)oc2c1 | 75% (active)
53 | COc1ccc(C)cc1NC(=O)CSc1nnc2ccc(-c3ccccn3)nn12 | 15.8% (inactive)
54 | Cc1cc(C)n2nc(C(=O)OCC(=O)N(C)CC(=O)Nc3ccc(F)cc3)nc2n1 | -1.93% (inactive)
55 | CC(C)(C)OC(=O)C[C@H]1C/C=C\C[C@@H](CC(=O)N[C@H](CO)Cc2ccccc2)C(=O)NC[C@@H](c2ccccc2)OC1=O | 9.47% (inactive)
56 | COc1ccc(CNc2ncnc3ccccc23)cc1 | 21.5% (inactive)
57 | C[C@@H]1C(c2ccc(F)cc2)=NN(c2ccc(Br)cc2)[C@H]1C(=O)N1CCOC1=O | 9.83% (inactive)
58 | COc1ccc(CCn2c(=N)c(C(=O)NCC3CCCO3)cc3c(=O)n4cccc(C)c4nc32)cc1OC (stereo not given) | 64.4% (active)
59 | CCn1cc(CN2CCC(C(=O)Nc3cccc(-c4cccc(Cl)c4)c3)CC2)cn1 | 73% (active)
60 | CCOC(=O)NNC(=O)c1ccc(Cl)cc1 | 9.31% (inactive)
61 | COc1ccc(CNC(=O)C(c2ccc(O)cc2)N(Cc2ccco2)C(=O)c2snc(C(N)=O)c2N)cc1 (stereo not given) | 54.5% (active)
62 | CC1CCN(C(=O)c2ccc3c(c2)NC(=O)CN3)CC1 | 13% (inactive)
63 | COc1ccc(C2CC(c3cccs3)=NN2c2nc(C)c(C(C)=O)s2)cc1OC (stereo not given) | 67.5% (active)
64 | Cc1ncn2cc(-c3ccc(Cl)cc3Cl)[nH]c(=O)c12 | 7.48% (inactive)
65 | CCCCCNC(=O)C1c2ccccc2Oc2ccccc21 | -5.28% (inactive)
66 | CCOCc1nnc(NC(=O)CCC2CCCCC2)s1 | 15.7% (inactive)

Row | Compound | inhibition
67 | Cc1ccc(C)c(N2CCN(S(=O)(=O)c3c(C)[nH]c(C)c3C(=O)N3CCCC3)CC2)c1 | 5.45% (inactive)
68 | CCCCNC(=O)CSc1nc2n[nH]c(C)c2c(=N)n1-c1cccc(Cl)c1C | -6.85% (inactive)
69 | COc1cc(CC(=O)Nc2nc(-c3ccc(F)c(F)c3)cs2)cc(OC)c1OC | 28.8% (inactive)
70 | CCOC(=O)C1C(c2ccc(OC)c(OC)c2)c2c([nH][nH]c2=O)CC1(C)O (stereo not given) | -7.74% (inactive)
71 | Cc1cc(C)n(CC(O)COc2ccc(C(C)(C)C)cc2)n1 (stereo not given) | 0.107% (inactive)
72 | C=CCO/N=C(\C)c1c(O)c(C)c(-c2ccccc2)n(-c2ccccc2)c1=O | 9.07% (inactive)
73 | COc1ccc(-c2sc3ccccc3c2-c2ccc(OCCN3CCOCC3)cc2)cc1 | 28.3% (inactive)
74 | Cc1cccc(CN2CCC(CNC(=O)Nc3ccc(F)c(Cl)c3)CC2)c1 | 51.6% (active)
75 | CCC1CCCCN1CCCNC(=O)Cn1nc(-c2ccccc2)ccc1=O (stereo not given) | 5.14% (inactive)
76 | C=C(C)COc1ccc(-c2n[nH]c(C)c2-c2ccccc2)c(O)c1 | 53.7% (active)
77 | Cc1cc(=O)[nH]c2nnnn12 | 6.21% (inactive)
78 | CCOC(=O)c1c(C)oc2cc(Sc3ccccc3)c(O)c(O)c12 | 34.7% (inactive)
79 | Fc1ccc(CNc2nc3ccccc3n3nnnc23)cc1 | 54% (active)
80 | CC[n+]1cc(C)ccc1/C=C/c1ccc(N(C)C)cc1 | 81.1% (active)
81 | O=C1C(C=NCC2CCCO2)=C(O)c2ccccc21 (stereo not given) | -17% (inactive)
82 | Cc1ccc(S(=O)(=O)NCCC(=O)OCC(=O)N(C)c2ccccc2)cc1 | -1.91% (inactive)
83 | Cc1ccc2nc(-c3ccncc3)cc(C(=O)Nc3ccc4c(c3)OCCO4)c2c1 | 60.7% (active)
84 | COc1ccc2c(c1)CCNC2Cc1ccc(OC)c(O)c1 (stereo not given) | -20.9% (inactive)
85 | O=C(CSc1ccccc1)Nc1nnc(/C=C/c2ccccc2)s1 | -2.82% (inactive)
